Take `COC[C@@H](C)N[C@H]1CC[C@H](Nc2cc(-c3cccc(NCC4(C#N)CCOCC4)n3)c(Cl)cn2)CC1` [NVP-2]: the Kinases covered entry in the experiment with DYRK1A is “DYRK1A”.
Regarding `O=C(Nc1n[nH]c2cc(-c3ccsc3)ccc12)C1CC1` [SB-732932], the Kinases covered entry in the experiment on CDKL2 was “CDKL2”.
As for `Nc1nccc(-c2c(-c3ccc(F)cc3)ncn2C2CCN(Cc3ccccc3)CC2)n1` [SB-219980], the Kinases covered result is reported as “CSNK1A1” with CSNK1A1, “CSNK1D” in the experiment on CSNK1D and “CSNK1E” in the experiment on CSNK1E.
In the case of `COc1ccc2c(-c3ccnc(Nc4cccc(OC(F)(F)F)c4)n3)cnn2n1` [GW810372X], in the experiment with CLK2, the Kinases covered result is recorded as “CLK2”.
As for `C[C@@H]1CCN(C(=O)CC#N)C[C@@H]1N(C)c1ncnc2[nH]ccc12` [PFE-PKIS 25], in the experiment on DCLK3, the Kinases covered entry is recorded as “DCLK3”.
As to `CCOc1ccc2c(-c3ccnc(Nc4cc(OC)cc(C(F)(F)F)c4)n3)cnn2n1` [GW807982X], the figures for the Kinases covered result in the experiment on CLK1 and with CLK2 were “CLK1” and “CLK2”, respectively.
As for `CCN1CCN(Cc2ccc(C(=O)Nc3ccc(C)c(Oc4ccc5c(c4)CC(=O)N5)c3)cc2C(F)(F)F)CC1.Cl.Cl` [DDR1-IN-1], the Kinases covered result in the experiment on DDR1 is reported as “DDR1”.
For `Cn1ccc2ncnc(Oc3ccc(NC(=O)Nc4ccccc4)cc3)c21` [TPKI-69], the Kinases covered result with CSF1R is recorded as “CSF1R”.
As to `NS(=O)(=O)c1ccc(N/N=C2\C(=O)Nc3ccc(C(=O)NCCc4c[nH]cn4)cc32)cc1` [GW300660X], the Kinases covered result with CLK2 is “CLK2”.
Regarding `O=C(Nc1ccccc1)Nc1cccc(Oc2ccc3nccn3n2)c1` [TPKI-39], the values for the Kinases covered entry in the experiment on CIT, in the experiment on CSF1R and in the experiment on DDR1 were “CIT”, “CSF1R” and “DDR1”, respectively.
As to `CNC(=O)c1c(F)cccc1Nc1nc(Nc2cc3c(cc2OC)CCN3C(=O)CN(C)C)nc2[nH]ccc12` [GSK1838705], the Kinases covered result with CLK1 is reported as “CLK1”; in the experiment on CLK2, “CLK2”.
`CCCNC(=O)c1ccc(Nc2ncc(C(F)(F)F)c(Nc3ccccc3C(C)=O)n2)c(Br)c1` [BI00801818]: the Kinases covered entry in the experiment with CLK1 is on record as “CLK1”; in the experiment on CLK4, “CLK4”; with DYRK1A, “DYRK1A”.
